Screening results: PubChem, National Center for Advancing Translational Sciences (NCATS)
HepG2 tox = qHTS for Inhibitors of TGF-b: Cytotox Counterscreen; HepG2 CAGA-GFP viability, ATP luminescence, 18 h; hit rate 0.76% among 410,000; Potency, µM (doses to about 46.1 µM), for inactives: at the highest dose activity change, negative = cytotoxicity, most hits filed as cytotoxic; also: potency is read from the fitted curve at half-maximal effect
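HepG2 CAGA-GFP cells (1000/well, DMEM with 1% FBS) received compound, then TGF-beta at 500 pg/mL final, and were incubated 18 hours at 37 degrees C. Viability was read by CellTiter-Glo luminescence. Media-only wells were set as complete cell-killing and DMSO as no toxicity.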
TGFb inhibitor = qHTS for Inhibitors of TGF-b; Potency, µM (titrated, usually from 46.1 µM), inactives show at the highest dose activity, negative = inhibition, usual class: inhibitors; AID 588855, 2011; HepG2 CAGA-GFP TGF-b/SMAD3 reporter, GFP fluorescence, 18 h; TGF-beta stimulated, 500 pg/mL final; hit rate 1.2% among 410,000; also: potency is read from the fitted curve at half-maximal effect; % is scaled to controls: 0 for no effect and ±100 for the full control effect; nearly all actives have a fitted effect of over 65% in size
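First, reporter cells (HEPG2 CAGA-GFP) rested 2 h at 37 degrees C. Next, compounds were pinned in and TGF-beta added to 500 pg/mL final. After 18 h, GFP was imaged per cell and summed per well.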
ATXN viability = Viability Counterscreen for Primary qHTS for Inhibitors of ATXN expression. S2 cells (HEK-293 line with an ATXN2-luciferase reporter) viability, CellTiter-Fluor protease fluorescence, 24 h. hit rate 0.49% among 400,000. Potency, µM (titrated, usually from 56.7 µM), actives largely listed as cytotoxic; also: potency is read from the fitted curve at half-maximal effect; nearly all actives have a fitted effect of over 40% in size
IL-1B inflam inh = qHTS for Inhibitors of Inflammasome Signaling: IL-1-beta AlphaLISA Primary Screen | hit rate 4.7% among 360,000 | activity change, % at 57.5 µM | THP-1 LPS/ATP IL-1B secretion, AlphaLISA, 16 h; hits give low values; in the data active = activity change below about -50%; inconclusive = mostly about -30% to -49%; also: % is scaled to controls: 0 for no effect and ±100 for the full control effect
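THP-1 cells pretreated 1 hr with compounds (up to 57.5 uM final), then stimulated with LPS (250 ng/mL final) plus ATP (1.25 mM final); secreted IL-1B measured by AlphaLISA after 16 hr, decreased signal indicating inhibition.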
ATXN2 expr inh = Primary qHTS for Inhibitors of ATXN expression; HEK-293 ATXN2-luciferase reporter, luminescence, 24 h; Potency, µM (series often up to 57 µM), for the others: top-dose activity change, negative = inhibition, actives largely listed as inhibitors; hit rate 0.72% among 360,000; AID 1745845, 2022; also: potency is read from the fitted curve at half-maximal effect; % is scaled to controls: 0 for no effect and ±100 for the full control effect; nearly all actives have a fitted effect of over 55% in size
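qHTS (up to 57 uM final) was run with 24 h compound exposure of reporter cells at 37 °C. Each well was multiplexed: SteadyGlo luminescence measured ATXN2-luciferase expression after a fluorogenic Gly-Phe-AFC viability readout (25 uM final).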
Active calls of the source: *; i = inactive; u = inconclusive; x = not tested or not shown; ! = not active in a repeat; [ ] = dose if it differs, or a comment. In the library only some 5.7% were active in any assay of this set; here they are far more common. Unless noted, calls follow the shape of the dose curve; as a rule, active = well fitted curve in the direction sought with a large enough effect; inconclusive = small, poorly fitted or top-dose-only effect, or another doubt; inactive = no such curve, though single readings can be large; an effect the other way counts as inactive or inconclusive.

SMILES	HepG2 tox	TGFb inhibitor	ATXN viability	IL-1B inflam inh	ATXN2 expr inh
Cn1c2c(c3cnc4cc(Cl)ccc4c31)CNCC2	-37%	0%	x	x	x
CCCc1cc(=O)[nH]c(Nc2ccc(Cl)cc2)n1	-35%	u	i	-76*	-11%
COc1ccc(CNCCC(c2ccccc2)C2CCOC(C)(C)C2)cc1 (stereo not drawn)	3%	-28%	i	-81*	-11%
CCN(CC)c1ccc(C(=C2C=CC(=[N+](CC)CC)C=C2)c2cc(S(=O)(=O)O)ccc2S(=O)(=O)[O-])cc1	x	x	u	x	11µM*
Cc1nc(N2CCN(C(=O)c3ccco3)CC2)c(C#N)c2c1CCCC2	-16%	u	u	-84*	-16%
Cc1cc(Cl)ccc1-c1cc2nc(NCCCN(C)C)n(C)c(=O)c2s1	14µM*	u	u	-11	32µM*
Cc1ccc(NC(=O)CSc2nc3ccc(NC(=O)c4cccs4)cc3s2)c(C)c1	-22%	-14%	i	x	9%
CCOc1ccc(N(C)S(=O)(=O)c2c(C(=O)N3CCC(C)CC3)c(C)n(C)c2C)cc1	8%	14%	x	x	x
COc1ccc(Cl)cc1NC(=O)CSc1nc2ccccc2nc1N1CCCCC1	-3%	-11%	i	x	15%
FC(F)(F)c1cnc(COc2cc(Cl)cc(Cl)c2)c(Cl)c1	9%	11%	i	-74*	0%
CCC[n+]1c(C)sc2c3c(ccc21)CCCC3	-4%	-36%	u	-97*	u
Cc1cccc(Nc2nc(-c3c(C)nc4ccccn34)cs2)c1	-43%	u	u	-96*	u
Cc1cccc(C)c1OCC(=O)OC/C(O)=C(\C#N)c1nc2ccccc2[nH]1	-48%	15%	u	-28	-27%
C=CCC(CC=C)(CNC(=O)C(=O)Nc1cccc(C(F)(F)F)c1)c1ccccc1	0%	3%	x	x	x
CCc1ccc2[nH]c(=O)c(CN(Cc3ccco3)C(=S)NCC3CCCO3)cc2c1 (stereo not drawn)	-10%	u	i	-115*	-25%
O=C(O)CCCCCCCCc1cn(Cc2ccc(C(=O)c3ccccc3)cc2)nn1	-24%	7.9µM*	i	74	-14%
CSc1ccc(/C=N/n2c(C3CCCCC3)n[nH]c2=S)cc1	-42%	-11%	i	-62*	-1%
COc1c(C)c2c(c(O)c1CC=C(C)CCC(=O)O)C(=O)OC2	x	x	x	x	64%
CC1(C)CC(=O)C(C2C3=C(CC(C)(C)CC3=O)Oc3ccc4ccccc4c32)C(=O)C1 (stereo not drawn)	-6%	-4%	u	-72*	17%
Cc1nc(Cl)sc1C(=O)Nc1ccccc1	5%	23%	i	4	-10%
COc1cc(CCNC(=O)c2ccccc2NC(=O)C2=C(C)OCCS2)cc(OC)c1OC	-1%	-18%	u	-16	u
CC(C)CC1C(=O)N(Cc2cn(Cc3ccco3)nn2)CCS(=O)(=O)N1Cc1ccc(-c2ccc(F)cc2)cc1 (stereo not drawn)	-37%	u	u	-72*	u
COc1ccc(N2CC3=C(C2=O)C(c2ccc(O)c(OC)c2)NC(=O)N3C)cc1 (stereo not drawn)	-7%	0%	i	x	-1%
Cc1ccc(S(=O)(=O)C(CNS(=O)(=O)c2ccc(F)c(C)c2)c2cccs2)cc1 (stereo not drawn)	-24%	u	x	x	x
O=C(CSc1ncnc2c1nnn2-c1ccc(F)cc1)NCC1CCCO1 (stereo not drawn)	23%	11%	i	u	-8%
SMILES	HepG2 tox	TGFb inhibitor	ATXN viability	IL-1B inflam inh	ATXN2 expr inh
CC(C)CCNC(=O)COc1cccc2c1OC(C)(C)C2	0%	-18%	i	-55*	u
FC(F)(F)c1cnc(N2CCN(C(=S)NCc3ccccc3)CC2)c(Cl)c1	-29%	u	i	-93*	u
COc1ccc(CNC(=O)CSc2ncc3c(n2)-c2cc(Cl)ccc2N(C)S3(=O)=O)cc1	-2%	0%	i	x	-5%
O=C(Nc1ccccc1)c1ccc(Nc2c([N+](=O)[O-])cc([N+](=O)[O-])c3ccccc23)cc1	-3%	0%	i	7	-22%
CN(C)CC(C)(C)CNc1nn2c(-c3ccccc3)nnc2cc1C1CCC1	x	x	x	x	0.77µM*
Cn1c(C(=O)NCCCN2CCc3ccccc3C2)cc2c(=O)n(C)c3ccccc3c21	-7%	21%	i	-53*	-22%
Cc1ccc(NC(=O)CCc2nnc3ccc(N4CCC5(CC4)OCCO5)nn23)nc1	-8%	9%	x	-6	x
O=C(CSc1ncnc2ccccc12)Nc1ccc2c(c1)OCO2	-9%	-1%	i	-65*	2%
COc1ccc(CNC(=O)C2CCN(S(=O)(=O)c3ccc4c(c3)CC(C)N4C(C)=O)CC2)cc1 (stereo not drawn)	-14%	-16%	i	-76*	-5%
Nc1nonc1C(=O)NCCNCc1c(OCc2ccccc2F)ccc2ccccc12	-96%	u	u	-81*	u
O=C(N/N=C/c1cccs1)c1cc(-c2cccc3ccccc23)n[nH]1	-32%	1%	u	-52*	x
COc1ccc(-c2cc(C(F)(F)F)nc(SCCC(=O)N3CCCC3)n2)cc1	-14%	-16%	i	-52*	-12%
CCCn1c(N2CCN(Cc3ccc(Cl)cc3)CC2)nc2ccccc21	-38%	16µM*	u	-18	x
CCc1ccccc1NC(=O)CN1C(=O)CCn2nc(-c3cccn3C)cc21	-5%	0%	i	x	9%
O=C(NC1CC(=O)N(c2cccc(F)c2)C1)c1ccc(S(=O)(=O)N2CCCC2)cc1 (stereo not drawn)	-13%	-18%	x	x	x
Cc1cc(C=O)c(C)n1-c1ccc(NC2CCCC2)c([N+](=O)[O-])c1	3%	-28%	u	-82*	-33%
O=C(CCCn1c(=O)c2cccn2c2ccccc21)NCCc1ccc(Cl)cc1	-30%	-26%	x	x	x
CC12CCC(=O)N1C(C(=O)Nc1nc3ccc(S(C)(=O)=O)cc3s1)CS2 (stereo not drawn)	5%	-1%	i	-1	7%
O=C(OCC12CC3CC(CC(C3)C1)C2)c1ccc(NCc2cc(O)ccc2O)cc1	11µM*	u	13µM*	-52*	10µM*
CCOc1ccc(C2C(=O)N(C3CCCCCC3)CC(=O)N2Cc2ccc(F)cc2)cc1OC (stereo not drawn)	-12%	-15%	x	x	x
CC(C)C[C@H]1CNC(=O)C(=O)N1CC1CCN(CCc2ccc(-c3ccccc3)cc2)CC1	-15%	-9%	i	-67*	-23%
CN1CCCC(n2nc(Cc3ccc(Cl)cc3)c3ccccc3c2=O)CC1 (stereo not drawn)	-41%	-1%	32µM*!	u	35µM*!
CCc1ccc2[nH]c(=O)c(CN(Cc3ccco3)Cc3nnnn3Cc3ccco3)cc2c1	-1%	-5%	x	x	x
O=C(NC(NC(=S)Nc1c(Cl)cc(Cl)cc1Cl)C(Cl)(Cl)Cl)OCc1ccccc1 (stereo not drawn)	-26%	u	i	-58*	-18%
